Measured values: PubChem BioAssay (NCI)
About 79,000 compounds went through this panel and 15% of them were active in at least one assay; those are over-represented in the sample as a whole. Calls of active or inactive are those of the source. Rule as the data show it: active = growth inhibition above about 70%; inactive = the rest.

What was measured:
[1] = NCI Yeast Anticancer Drug Screen. Data for the rad52 strain (AID 147);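 also: 0% = growth of vehicle-treated control cultures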; settings: S. cerevisiae rad52 mutant growth inhibition, hits give high values
How it was run: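 Read-out: growth inhibition versus vehicle-treated controls. Cells were a DNA repair-deficient yeast strain treated with compounds.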

[2] = NCI Yeast Anticancer Drug Screen. Data for the rad50EPP+ strain (AID 151);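 also: 0% = growth of vehicle-treated control cultures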; settings: S. cerevisiae rad50 mutant strain, hits give high values
How it was run: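 Growth inhibition read against vehicle controls in rad50EPP+ yeast, a strain altered in DNA damage repair, after compound exposure.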

[3] = NCI Yeast Anticancer Drug Screen. Data for the mgt1 strain (AID 153); settings: S. cerevisiae mgt1 mutant growth inhibition, hits give high values
How it was run: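 mgt1 yeast grown with test compound; read-out is growth inhibition versus vehicle-treated cultures.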

[4] = NCI Yeast Anticancer Drug Screen. Data for the rad50 strain (AID 155);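 also: 0% = growth of vehicle-only cultures of the same strain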; settings: S. cerevisiae rad50 strain growth inhibition, hits give high values
How it was run: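 Vehicle-treated cultures provide the reference for the growth inhibition reported for compound-exposed, repair-deficient yeast.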

[5] = NCI Yeast Anticancer Drug Screen. Data for the mec2-1 strain (AID 157); settings: S. cerevisiae mec2-1 strain, hits give high values
How it was run: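 Yeast mec2-1 mutant treated with compound. Readout: growth inhibition vs vehicle controls.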

[6] = NCI Yeast Anticancer Drug Screen. Data for the rad14 strain (AID 159);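 also: 0% = growth of vehicle-treated control cultures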; settings: S. cerevisiae rad14 strain growth inhibition, hits give high values
How it was run: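 Inhibition of growth is reported for a repair-deficient yeast mutant following compound treatment, calculated relative to cultures that received vehicle.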

[7] = NCI Yeast Anticancer Drug Screen. Data for the sgs1 mgt1 strain (AID 161);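 also: 0% = growth of cultures given vehicle only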; settings: S. cerevisiae sgs1 mgt1 strain, hits give high values
How it was run: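 Inhibition of yeast growth, normalised to vehicle-treated controls, is reported for a strain bearing genetic alterations in DNA damage repair.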

[8] = NCI Yeast Anticancer Drug Screen. Data for the CLN2oe strain (AID 163);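 also: 0% = growth of vehicle-only control cultures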; settings: S. cerevisiae CLN2oe strain, hits give high values
How it was run: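 Read-out: yeast growth inhibition, expressed relative to vehicle-only controls. The strain bears an engineered cell-cycle alteration.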

[9] = NCI Yeast Anticancer Drug Screen. Data for the cln2 rad14 strain (AID 165);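 also: 0% = growth equal to vehicle treated cultures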; settings: S. cerevisiae cln2 rad14 strain, hits give high values
How it was run: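 cln2 rad14 yeast strain; compound exposure; growth inhibition read vs vehicle controls.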

[10] = NCI Yeast Anticancer Drug Screen. Data for the bub3 strain (AID 167); settings: S. cerevisiae bub3 mutant strain, hits give high values
How it was run: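 Mutant yeast screening strain plus compound; vehicle-treated cultures serve as the 0% inhibition reference.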

[11] = NCI Yeast Anticancer Drug Screen. Data for the wt2 strain (AID 169); settings: S. cerevisiae wt2 strain growth inhibition, hits give high values
How it was run: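 Read-out: growth inhibition versus vehicle-treated control cultures after compound exposure of the yeast strain.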

[12] = NCI Yeast Anticancer Drug Screen. Data for the mlh1 strain (AID 171);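 also: 0% = growth of vehicle-treated control cultures of the same strain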; settings: S. cerevisiae mlh1 strain growth inhibition, hits give high values
How it was run: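 Read-out: growth inhibition versus vehicle controls. Strain: engineered yeast with a defined DNA repair or cell cycle defect, compound-treated.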

[13] = NCI Yeast Anticancer Drug Screen. Data for the sgs1 strain (AID 173);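 also: 0% = growth of vehicle-only control cultures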; settings: S. cerevisiae sgs1 mutant, hits give high values
How it was run: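 Read-out: yeast growth inhibition relative to vehicle controls, following compound exposure of a strain with a defined DNA repair/cell cycle alteration.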

[14] = NCI Yeast Anticancer Drug Screen. Data for the mlh1 rad18 strain (AID 175); settings: S. cerevisiae mlh1 rad18 strain growth inhibition, hits give high values
How it was run: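 Yeast w/ defined DNA-repair lesions; compound exposure; growth vs vehicle controls → % inhibition.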

[15] = NCI Yeast Anticancer Drug Screen. Data for the rad18 strain (AID 177); settings: S. cerevisiae rad18 mutant growth inhibition, hits give high values
How it was run: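 Readout: growth inhibition vs vehicle controls. Cells: genetically altered yeast strain, DNA repair defect.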

[16] = at 5.0 µM (retest, dose inferred, filed as 0.5)
[17] = at 50.0 µM (retest, dose inferred, filed as 5.0)

Measured: growth inhibition

Cc1cc(C)c(S(=O)(=O)c2ccc(Cl)cc2)c(C)c1
inactive: [1]; at 1.2 µM -3% | [1]; at 3.7 µM -4% | [1]; at 11.0 µM -2% | [1]; at 33.0 µM 7% | [1]; at 100.0 µM 29% | [2]; at 1.2 µM -1% | [2]; at 3.7 µM 9% | [2]; at 11.0 µM 20% | [2]; at 33.0 µM 13% | [2]; at 100.0 µM 21% | [3]; at 1.2 µM -7% | [3]; at 3.7 µM -8% | [3]; at 11.0 µM -14% | [3]; at 33.0 µM -13% | [3]; at 100.0 µM -3% | [4]; at 1.2 µM 0% | [4]; at 3.7 µM 3% | [4]; [16] -7% | [4]; at 11.0 µM 6% | [4]; at 33.0 µM 8% | [4]; [17] 3% | [4]; at 50.0 µM 62.4% | [4]; at 100.0 µM 49% | [5]; at 1.2 µM -5% | [5]; at 3.7 µM -10% | [5]; [16] -5% | [5]; at 11.0 µM -16% | [5]; at 33.0 µM -16% | [5]; [17] 19% | [5]; at 50.0 µM 48% | [5]; at 100.0 µM 13% | [6]; at 1.2 µM -5% | [6]; at 3.7 µM -8% | [6]; at 11.0 µM -10% | [6]; at 33.0 µM -8% | [6]; at 100.0 µM 20% | [7]; [16] -3% | [7]; [17] 17% | [8]; at 1.2 µM -8% | [8]; at 3.7 µM -15% | [8]; at 11.0 µM -22% | [8]; at 33.0 µM -13% | [8]; at 100.0 µM -2% | [9]; [16] -9% | [9]; [17] -16% | [9]; at 50.0 µM -10.4% | [10]; at 1.2 µM -3% | [10]; at 3.7 µM 4% | [10]; [16] 5% | [10]; at 11.0 µM 11% | [10]; at 33.0 µM 19% | [10]; [17] 20% | [10]; at 100.0 µM 48% | [11]; at 1.2 µM -5% | [11]; at 3.7 µM -7% | [11]; at 11.0 µM -8% | [11]; at 33.0 µM -6% | [11]; at 100.0 µM 18% | [12]; at 1.2 µM -8% | [12]; at 3.7 µM -6% | [12]; at 11.0 µM -6% | [12]; at 33.0 µM -5% | [12]; at 100.0 µM 30% | [13]; at 1.2 µM -8% | [13]; at 3.7 µM 0% | [13]; at 11.0 µM 0% | [13]; at 33.0 µM 7% | [13]; at 100.0 µM 46% | [14]; [16] -6% | [14]; [17] 1% | [14]; at 50.0 µM 35.2% | [15]; at 1.2 µM -9% | [15]; at 3.7 µM -10% | [15]; at 11.0 µM -13% | [15]; at 33.0 µM -9% | [15]; at 100.0 µM 16%
active: [7]; at 50.0 µM 77.1% | [10]; at 50.0 µM 80.9%

CC(=O)/C=C/c1cc([N+](=O)[O-])ccc1O
inactive: [1]; at 1.2 µM -47% | [1]; at 3.7 µM -33% | [1]; at 11.0 µM -9% | [2]; at 1.2 µM -27% | [2]; at 3.7 µM -4% | [2]; at 11.0 µM 30% | [3]; at 1.2 µM -1% | [3]; at 3.7 µM 2% | [3]; at 11.0 µM -2% | [4]; at 1.2 µM -22% | [4]; at 3.7 µM -20% | [4]; [16] 7% | [4]; at 11.0 µM -5% | [5]; at 1.2 µM -5% | [5]; at 3.7 µM -25% | [5]; [16] 0% | [5]; at 11.0 µM 29% | [6]; at 1.2 µM -30% | [6]; at 3.7 µM -22% | [6]; at 11.0 µM 9% | [7]; [16] 12% | [8]; at 1.2 µM -5% | [8]; at 3.7 µM 3% | [8]; at 11.0 µM 23% | [9]; [16] 36% | [9]; at 50.0 µM 46.5% | [10]; at 1.2 µM -28% | [10]; at 3.7 µM -18% | [10]; [16] 21% | [10]; at 11.0 µM 11% | [10]; at 50.0 µM 49.7% | [11]; at 1.2 µM -31% | [11]; at 3.7 µM -32% | [11]; at 11.0 µM -23%
active: [1]; at 33.0 µM 79% | [1]; at 100.0 µM 97% | [2]; at 33.0 µM 78% | [2]; at 100.0 µM 95% | [3]; at 33.0 µM 94% | [3]; at 100.0 µM 97% | [4]; at 33.0 µM 83% | [4]; [17] 85% | [4]; at 50.0 µM 86% | [4]; at 100.0 µM 97% | [5]; at 33.0 µM 96% | [5]; [17] 89% | [5]; at 50.0 µM 90.5% | [5]; at 100.0 µM 99% | [6]; at 33.0 µM 97% | [6]; at 100.0 µM 98% | [7]; [17] 87% | [7]; at 50.0 µM 88.9% | [8]; at 33.0 µM 86% | [8]; at 100.0 µM 98% | [9]; [17] 87% | [10]; at 33.0 µM 95% | [10]; [17] 92% | [10]; at 100.0 µM 98% | [11]; at 33.0 µM 76% | [11]; at 100.0 µM 98%
